Laboratory results from PubChem BioAssay (NCATS).
Results filed as inconclusive are left out. Active and inactive are the calls of the source. Calls come from the whole dose curve; as a rule, active = well fitted curve in the direction sought with a large enough effect; inconclusive = small, poorly fitted or top-dose-only effect, or another doubt; inactive = no such curve, though single readings can be large; an effect the other way counts as inactive or inconclusive.

Key:
[1] = Quantitative High-Throughput drug screen in 47 multiple myeloma cell lines against the NCATS MIPE library collection: FR4_PLB cell viability assay (AID 1918924; note: nearly all actives have a fitted effect of over 35% in size)
In short: (§1)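 Myeloma cell lines, 500 cells per well, exposed to MIPE 4.0 library compounds for 48 h at 37C, 5% CO2. Viability from ATP by CellTiter-Glo luminescence; normalised to DMSO (100%) and media-only (0%) wells.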

[2] = Quantitative High-Throughput drug screen in 47 multiple myeloma cell lines against the NCATS MIPE library collection: EJM_DSMZ cell viability assay (AID 1918926; note: nearly all actives have a fitted effect of over 30% in size)
In short: as §1

[3] = Quantitative High-Throughput drug screen in 47 multiple myeloma cell lines against the NCATS MIPE library collection: ARP1_JJKsccF8 cell viability assay (AID 1918928; note: nearly all actives have a fitted effect of over 40% in size)
In short: (§2)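 Myeloma cells, 500 per well, were exposed to MIPE 4.0 drugs by pin transfer for 48 h at 37 °C, 5% CO2. Viability was read as ATP luminescence with CellTiter-Glo, normalised to DMSO-only (100%) and medium-only (0%) wells.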

[4] = Quantitative High-Throughput drug screen in 47 multiple myeloma cell lines against the NCATS MIPE library collection: JIM3_ECACC cell viability assay (AID 1918963; note: nearly all actives have a fitted effect of over 35% in size)
In short: as §1

[5] = Quantitative High-Throughput drug screen in 47 multiple myeloma cell lines against the NCATS MIPE library collection: JIM1_ECACC cell viability assay (AID 1918964)
In short: as §1

[6] = Quantitative High-Throughput drug screen in 47 multiple myeloma cell lines against the NCATS MIPE library collection: INA6_PLB cell viability assay (AID 1918965; note: nearly all actives have a fitted effect of over 55% in size)
In short: as §1

[7] = Quantitative High-Throughput drug screen in 47 multiple myeloma cell lines against the NCATS MIPE library collection: JJN3_DSMZ cell viability assay (AID 1918966; note: nearly all actives have a fitted effect of over 50% in size)
In short: as §1

[8] = Quantitative High-Throughput drug screen in 47 multiple myeloma cell lines against the NCATS MIPE library collection: KMS12BM_JCRB cell viability assay (AID 1918971); note: nearly all actives have a fitted effect of over 35% in size
In short: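 Relative luminescence from CellTiter-Glo served as the viability signal, referenced to DMSO-treated (100%) and cell-free medium (0%) controls. Treatment lasted 48 hours at 37C with 500 cells per well.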

[9] = Quantitative High-Throughput drug screen in 47 multiple myeloma cell lines against the NCATS MIPE library collection: KMS12PE_JCRB cell viability assay (AID 1918972); note: nearly all actives have a fitted effect of over 30% in size
In short: as §1

[10] = Quantitative High-Throughput drug screen in 47 multiple myeloma cell lines against the NCATS MIPE library collection: KMS20_JCRB cell viability assay (AID 1918973); note: nearly all actives have a fitted effect of over 45% in size
In short: as §1

[11] = Quantitative High-Throughput drug screen in 47 multiple myeloma cell lines against the NCATS MIPE library collection: Delta47_JCRB cell viability assay (AID 1918925; note: nearly all actives have a fitted effect of over 45% in size)
In short: as §1

[12] = Quantitative High-Throughput drug screen in 47 multiple myeloma cell lines against the NCATS MIPE library collection: AMO1_DSMZ cell viability assay (AID 1918927; note: nearly all actives have a fitted effect of over 30% in size)
In short: as §1

[13] = Quantitative High-Throughput drug screen in 47 multiple myeloma cell lines against the NCATS MIPE library collection: Karpas620_DSMZ cell viability assay (AID 1918959); note: nearly all actives have a fitted effect of over 30% in size
In short: as §1

[14] = Quantitative High-Throughput drug screen in 47 multiple myeloma cell lines against the NCATS MIPE library collection: H1112_PLB cell viability assay (AID 1918967; note: nearly all actives have a fitted effect of over 30% in size)
In short: as §1

[15] = Quantitative High-Throughput drug screen in 47 multiple myeloma cell lines against the NCATS MIPE library collection: Karpas25_ECACC cell viability assay (AID 1918968; note: nearly all actives have a fitted effect of over 35% in size)
In short: as §1

[16] = Quantitative High-Throughput drug screen in 47 multiple myeloma cell lines against the NCATS MIPE library collection: KMS27_JCRB cell viability assay (AID 1918970); note: nearly all actives have a fitted effect of over 30% in size
In short: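 Each line is seeded at 500 cells per well and treated with library compounds for 48 hours under 37 °C, 5% CO2. CellTiter-Glo is then added for 5 min at room temperature before median relative luminescence is recorded.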

[17] = Quantitative High-Throughput drug screen in 47 multiple myeloma cell lines against the NCATS MIPE library collection: KMM1_JCRB cell viability assay (AID 1918960); note: nearly all actives have a fitted effect of over 30% in size
In short: as §2

[18] = Quantitative High-Throughput drug screen in 47 multiple myeloma cell lines against the NCATS MIPE library collection: Karpas417_ECACC cell viability assay (AID 1918961); settings: Karpas417 myeloma viability, CellTiter-Glo ATP luminescence, 48 h; viability (% of DMSO): at 45.8 µM (top of the series)
In short: as §1

[19] = Quantitative High-Throughput drug screen in 47 multiple myeloma cell lines against the NCATS MIPE library collection: KHM11_PLB cell viability assay (AID 1918962); note: nearly all actives have a fitted effect of over 35% in size
In short: as §1

[20] = Quantitative High-Throughput drug screen in 47 multiple myeloma cell lines against the NCATS MIPE library collection: ARD_JJKsccE7 cell viability assay (AID 1918929)
In short: as §1
Potency is the fitted concentration of half-maximal effect.

Cn1c(=O)n(-c2ccc(C(C)(C)C#N)cc2)c2c3cc(-c4cnc5ccccc5c4)ccc3ncc21
active: Potency [1] 9.3 nM | Potency [2] 833 nM | Potency [3] 18.7 nM | Potency [4] 132 nM | Potency [5] 20.9 nM | Potency [6] 16.6 nM | Potency [7] 148 nM | Potency [8] 13.2 nM | Potency [9] 52.6 nM | Potency [10] 372 nM

CCCNC(=O)Nc1ccc(Oc2ncnc3cc(OC)c(OC)cc23)cc1Cl
active: Potency [8] 18700 nM
inactive: Potency [11] | Potency [2] | Potency [12] | Potency [3] | Potency [13] | Potency [4] | Potency [5] | Potency [6] | Potency [7] | Potency [14] | Potency [15] | Potency [16] | Potency [9]

O=C(Nc1nc2cccc(-c3ccc(CN4CCS(=O)(=O)CC4)cc3)n2n1)C1CC1
active: Potency [1] 9350 nM | Potency [2] 18700 nM | Potency [12] 5900 nM | Potency [3] 20900 nM | Potency [17] 8330 nM | Potency [18] 1660 nM | Potency [19] 13200 nM | Potency [4] 18700 nM | Potency [5] 5900 nM | Potency [6] 3320 nM | Potency [7] 7430 nM | Potency [14] 23500 nM | Potency [8] 7430 nM | Potency [10] 18700 nM

NC(=O)c1cccc2cn(-c3ccc([C@@H]4CCCNC4)cc3)nc12
inactive: Potency [1] | Potency [2] | Potency [4] | Potency [16]
active: viability (% of DMSO) [18] 72.2% | Potency [6] 14800 nM | Potency [14] 20900 nM

CC1(C)CCC(c2ccc(Cl)cc2)=C(CN2CCN(c3ccc(C(=O)NS(=O)(=O)c4ccc(N[C@H](CCN5CCOCC5)CSc5ccccc5)c(S(=O)(=O)C(F)(F)F)c4)cc3)CC2)C1
active: Potency [11] 7430 nM | Potency [2] 8330 nM | Potency [12] 3720 nM | Potency [3] 13200 nM | Potency [20] 2640 nM | Potency [13] 18.7 nM | Potency [17] 1870 nM | Potency [19] 6620 nM | Potency [7] 9350 nM | Potency [14] 83.3 nM | Potency [15] 833 nM | Potency [16] 14.8 nM | Potency [8] 332 nM | Potency [9] 10.5 nM

COc1cc2c(Nc3ccc(NC(=O)c4ccccc4)cc3)ncnc2cc1OCCCN1CCOCC1
active: Potency [11] 8330 nM | Potency [3] 20900 nM | Potency [17] 6620 nM | viability (% of DMSO) [18] 112% | Potency [19] 8330 nM | Potency [7] 23500 nM | Potency [10] 10500 nM
inactive: Potency [13] | Potency [5]

CC(C)c1cc(-c2n[nH]c(=O)n2-c2ccc3c(ccn3C)c2)c(O)cc1O
active: Potency [11] 33.2 nM | Potency [12] 29.6 nM | Potency [3] 29.6 nM | Potency [20] 16.6 nM | Potency [13] 29.6 nM | Potency [17] 37.2 nM | Potency [18] 16.6 nM | Potency [4] 26.4 nM | Potency [5] 14.8 nM | Potency [6] 26.4 nM | Potency [7] 41.8 nM | Potency [15] 20.9 nM | Potency [16] 26.4 nM | Potency [8] 37.2 nM | Potency [9] 33.2 nM | Potency [10] 29.6 nM

CNC(=O)c1ccc(-c2cnc3ncc(Cc4ccc5ncccc5c4)n3n2)cc1F
active: Potency [7] 5900 nM
inactive: Potency [12] | Potency [13] | Potency [17] | Potency [19] | Potency [4]

Nc1ccn([C@@H]2O[C@H](CO)[C@H](O)C2(F)F)c(=O)n1
active: Potency [11] 41.8 nM | Potency [12] 59 nM | Potency [3] 105 nM | Potency [20] 296 nM | Potency [13] 469 nM | Potency [17] 83.3 nM | Potency [19] 5900 nM | Potency [4] 526 nM | Potency [5] 105 nM | Potency [6] 52.6 nM | Potency [14] 18.7 nM | Potency [16] 52.6 nM | Potency [8] 26.4 nM | Potency [9] 74.3 nM | Potency [10] 418 nM

O=C(C=Cc1cccnc1)NCCCCC1CCN(C(=O)c2ccccc2)CC1
active: Potency [17] 14.8 nM | Potency [18] 13200 nM | Potency [19] 23.5 nM | Potency [4] 1 nM | Potency [6] 1 nM | Potency [7] 20.9 nM | Potency [14] 13.2 nM | Potency [15] 5.9 nM | Potency [16] 13.2 nM | Potency [8] 20.9 nM | Potency [9] 14.8 nM
inactive: Potency [2]

CC(C)Nc1cc(C(F)(F)F)cc2nc(NC(=O)c3cccnc3)nn12
inactive: Potency [20] | Potency [13] | Potency [17] | Potency [4] | Potency [5] | Potency [14] | Potency [15] | Potency [16] | Potency [9]
active: Potency [2] 14800 nM

CC[C@H](CO)Nc1nc(NCc2ccccc2)c2ncn(C(C)C)c2n1
active: Potency [11] 16600 nM | Potency [2] 26400 nM | Potency [12] 9350 nM | Potency [19] 18700 nM | Potency [4] 26400 nM | Potency [5] 6620 nM | Potency [7] 18700 nM | Potency [14] 18700 nM | Potency [15] 20900 nM
inactive: Potency [13] | Potency [9]
